A selection: hits, their analogues and other compounds. The true share with any hit is near 1.5%.
PI4K2A block – inhibitors of human PI4K2A; Q9BTU6; purified PI4K2A, ADP-Glo luminescence, 1 h; hits give low values; activity change, negative = inhibition, % at 76.9 µM; actives 0.13% (n = 420,000); AID 1346378; in the data active = activity change below about -50%; inconclusive = mostly about -30% to -49%
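In this quantitative HTS, ADP production by PI4K2A was quantified luminescently after 1 h at ambient temperature; 100 microM adenosine served as plate-quality control.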
TrxR1 substrate – rat thioredoxin reductase 1 substrate activity; O89049; purified TrxR1 substrate turnover, NADPH consumption readout; Potency, µM (doses to about 114 µM); actives 0.01% (n = 390,000); note: nearly all actives have a fitted effect of over 50% in size
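Rat TrxR1, dispensed at 90 nM, was prereduced with 400 uM NADPH (final) for 5 min at ~22 deg C, then incubated with compound 15 min before 400 uM selenite. A first-read NADPH fluorescence drop versus no-compound background flagged substrates.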
GALK inhibitor – inhibitors of human galactokinase. Potency, µM (series often up to 57.5 µM), most hits filed as inhibitors. actives 0.007% (n = 270,000). AID 1868. P51570. Purified GALK, Kinase-Glo residual ATP luminescence
Target sequence (P51570 whole entry, looked up): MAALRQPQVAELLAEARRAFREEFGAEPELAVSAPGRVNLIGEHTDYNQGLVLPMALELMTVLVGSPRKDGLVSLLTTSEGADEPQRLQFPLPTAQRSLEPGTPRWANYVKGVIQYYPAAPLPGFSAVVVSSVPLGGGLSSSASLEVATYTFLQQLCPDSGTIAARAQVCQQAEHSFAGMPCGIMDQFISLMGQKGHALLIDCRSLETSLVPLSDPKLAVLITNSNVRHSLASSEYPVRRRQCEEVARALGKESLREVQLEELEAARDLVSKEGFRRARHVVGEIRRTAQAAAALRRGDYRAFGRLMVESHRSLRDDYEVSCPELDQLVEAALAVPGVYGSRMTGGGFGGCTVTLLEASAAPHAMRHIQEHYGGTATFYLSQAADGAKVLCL
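Human GALK (5 nM) with 35 uM ATP and 100 uM galactose in 20 mM HEPES pH 8.0, 5 mM MgCl2, 60 mM NaCl, 1 mM DTT, 0.01% BSA. After 1 h at room temperature, leftover ATP was read by Kinase-Glo Plus luminescence.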
Coupling enz – coupling enzyme interference in Giardia aldolase counter-screen; coupling enzyme system counterscreen, AmpLite Red fluorescence; activity change, negative = inhibition, % at 58.2 µM, hits read low; actives 0.67% (n = 290,000); in the data active = activity change below about -30%
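Fluorescence at 525 nm excitation and 598 nm emission measured inhibition of the coupled detection system without aldolase. Compounds (at 57.5 uM final) were preincubated 10 min at room temperature with coupling enzyme reagent before a 20 min substrate/AmpLite Red step.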
TrxR1 inh-1 – inhibitors of rat thioredoxin reductase 1; O89049; recombinant rTrxR1, NADPH fluorescence consumption, selenite substrate; Potency, µM (top dose mostly 114 µM), actives largely listed as inhibitors; actives 1% (n = 390,000); note: nearly all actives have a fitted effect of over 65% in size
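Rat TrxR1 (90 nM in the dispensed reagent) was pre-reduced with 400 uM NADPH for 5 min at room temperature, then incubated with compound for 15 min. After 400 uM selenite was added, NADPH fluorescence (Ex 340/Em 450 nm) was followed for 8 min.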
Giardia kill – kills Giardia lamblia; actives 0.15% (n = 340,000); activity change, % at 7.66 µM, hits read low; Giardia lamblia trophozoite viability; AID 540267; in the data active = activity change below about -80%; inconclusive = between about -30% and that limit;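 note: parasites exposed to compound for two days anaerobically before the ATP read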
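Trophozoites 100 cells/well + cpd; 48 hrs, 37 deg C, anaerobic. ATPLite 1-Step added, 15-30 min RT, luminescence read (ATP-based viability).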
GR inh – counter-screen for TrxR1 inhibitors: human glutathione reductase inhibition | 55 tested, under 10 active | AID 652020 | activity change, negative = inhibition, % at 57.1 µM | shares compounds with TrxR1 inh-1 | purified GR, DTNB reduction absorbance 405 nm kinetic
TrxR1 inh-2 – validation of rat thioredoxin reductase 1 inhibitors; shares compounds with TrxR1 inh-1; recombinant TrxR1, NADPH fluorescence consumption, selenite substrate; Potency, µM, usual class: inhibitors; actives 50% (n = 55)
TrxR1 insulin – inhibits TrxR1-driven insulin reduction; TrxR1 Trx-coupled insulin reduction, NADPH absorbance 340 nm; actives 20% (n = 55); AID 652037; Potency, µM; shares compounds with TrxR1 inh-1;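 active = compounds with a measured potency under 100 micromolar; inconclusive = filed, but no rule given; inactive = potency at or above that, or unmeasurable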
TrxR1 inh-3 – inhibitors of rat thioredoxin reductase 1, DTNB reduction; shares compounds with TrxR1 inh-1; purified TrxR1, DTNB reduction, A412; Potency, µM; actives 90% (n = 55);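 active = a half-inhibiting concentration could be measured and was below 100 µM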
Large screens that a line does not name were inactive (follow-up assays come after a bar, where shown). Unless noted, calls come from the whole dose curve; as a rule, active = well fitted curve in the direction sought with a large enough effect; inconclusive = small, poorly fitted or top-dose-only effect, or another doubt; inactive = no such curve, though single readings can be large; an effect the other way counts as inactive or inconclusive.

O=C(c1ccccc1)[C@@H]1[C@@H]2C(=O)N(c3ccc(F)cc3)C(=O)[C@@H]2C2CCCN21 (some centres undefined)	TrxR1 inh-1 50.1µM | GR inh inactive | TrxR1 inh-2 inconclusive | TrxR1 insulin inactive | TrxR1 inh-3 7.44µM
Cc1ccc(-c2nc(CS(=O)CC(=O)NC3CC3)c(C)o2)cc1 (centres undefined)	none (no result: Coupling enz)
CCCCCCCCCCN1CCOCCOCCN(CCCCCCCCCC)CCOCCOCC1	none (no result: PI4K2A block, TrxR1 substrate, GALK inhibitor, TrxR1 inh-1, Giardia kill)
CCOC(=O)c1c(C)oc2c1c(CN1CCN(C(=O)OCC)CC1)c(O)c1ccccc12	TrxR1 inh-1 1.58µM | GR inh inactive | TrxR1 inh-2 inconclusive | TrxR1 insulin inactive | TrxR1 inh-3 0.332µM
Oc1cc2c(cc1CN1CCN(c3ncccn3)CC1)OCO2	TrxR1 inh-1 25.1µM (no result: Coupling enz) | GR inh inactive | TrxR1 inh-2 inconclusive | TrxR1 insulin inactive | TrxR1 inh-3 inactive
CCOc1cccc(C(=O)NC(=S)Nc2ccccc2)c1	TrxR1 inh-1 31.6µM | GR inh inactive | TrxR1 inh-2 6.7 | TrxR1 insulin inactive | TrxR1 inh-3 74µM
CCC(=O)Nc1cccc(NC(=S)NC(=O)c2ccc(C)cc2)c1	TrxR1 inh-1 inconclusive
COc1ccc(C(=O)Nc2nc3c(s2)Cc2cc(OC)ccc2-3)cc1	PI4K2A block inconclusive (no result: Coupling enz)
Cc1ccc(-c2nc(C)sc2CC(=O)NCc2ccco2)cc1	TrxR1 inh-1 50.1µM | GR inh inactive | TrxR1 inh-2 5.32 | TrxR1 insulin inactive | TrxR1 inh-3 10.5µM
COc1ccc(N(C(=O)c2ccncc2)S(=O)(=O)c2cccc([N+](=O)[O-])c2)cc1	TrxR1 inh-1 50.1µM (no result: Coupling enz) | GR inh inactive | TrxR1 inh-2 9.47 | TrxR1 insulin inactive | TrxR1 inh-3 9.23µM
COC(=O)C1=C(C(=O)OC)[C@@H]2Nc3ccccc3[C@@]23C[C@@H](C(=O)OC)N(S(=O)(=O)c2c(C)noc2C)C3=N1	none (no result: PI4K2A block, TrxR1 substrate, GALK inhibitor, TrxR1 inh-1, Giardia kill)
Cc1c(NC2=C(Cl)C(=O)N(c3ccccc3)C2=O)c(=O)n(-c2ccccc2)n1C	TrxR1 inh-1 3.16µM | GR inh inactive | TrxR1 inh-2 2.67 | TrxR1 insulin inactive | TrxR1 inh-3 inactive
CCC(=O)Nc1cccc(NC(=S)NC(=O)c2cccc(C)c2)c1	TrxR1 inh-1 11.2µM | GR inh inactive | TrxR1 inh-2 5.97 | TrxR1 insulin inactive | TrxR1 inh-3 1.34µM
COc1cc(C(c2nnnn2C2CCCC2)N2CCc3ccccc3C2)ccc1O (centres undefined)	TrxR1 inh-1 2µM | GR inh inactive | TrxR1 inh-2 2.12 | TrxR1 insulin inactive | TrxR1 inh-3 0.71µM
S=C(NC1CCCCC1)N1CCN(c2ncccn2)CC1	none
Cc1ccc(-c2nc(CS(=O)CC(=O)N3CCN(c4ccccc4)CC3)c(C)o2)cc1 (centres undefined)	none (no result: Coupling enz)
O=[N+]([O-])c1ccc(Cl)c(S(=O)(=O)Nc2cccc(S(=O)(=O)NC3=NCCC3)c2)c1	TrxR1 inh-1 2.51µM (no result: GALK inhibitor, Coupling enz) | GR inh inactive | TrxR1 inh-2 0.597 | TrxR1 insulin inactive | TrxR1 inh-3 0.051µM
CCCOc1cccc(C(=O)NC(=S)Nc2ccc(N3CCN(C)CC3)cc2)c1	TrxR1 inh-1 79.4µM | GR inh inactive | TrxR1 inh-2 5.32 | TrxR1 insulin inactive | TrxR1 inh-3 inactive
CCN(CC)c1ccc(NC(=O)C2CCCN(S(=O)(=O)c3ccc4c(c3)oc(=O)n4C)C2)c(C)c1 (centres undefined)	none (no result: GALK inhibitor, Coupling enz, Giardia kill)
Cc1nc(CCNC(=O)CC2C(=O)NCCN2Cc2ccoc2)nc2c1CCCC2 (centres undefined)	TrxR1 inh-1 inconclusive
Cc1cccc(NC(=O)CSc2cn(CC(=O)N3CCOCC3)c3ccccc23)c1C	none (no result: GALK inhibitor, Coupling enz, Giardia kill)

Screens as filed in PubChem.
